FUS yeast rescue – FUS proteinopathy suppression in yeast; hit rate 0.24% among 390,000; S. cerevisiae FUS-expressing, growth rescue, OD600, 24 h; Potency, µM (doses to about 76.6 µM), hits mostly activators;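 further: plate controls were DMSO vehicle for no effect and reference control for full effect; nearly all actives have a fitted effect of over 55% in size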
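Steps: raffinose overnight preculture; dilution to OD 0.005 in 2% galactose minimal medium; compound addition (concentration series); 24hr at 30C, 99% humidity; absorbance read at 600 nm.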
Glioma ERSR ind – ER stress response induction in glioma; Potency, µM, for inactives: at the top dose activation, most hits filed as activators; U87-MG GRP78 promoter luciferase reporter, 16 h; hit rate 0.02% among 420,000; further: series mostly up to about 76 µM; % of control where 0% means no effect; nearly all actives have a fitted effect of over 35% in size
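Stably transfected U87-MG human glioma cells carrying a GRP78-based luminescent sensor were seeded at 1000 cells/well, pin-dosed with compounds and incubated 16 h. Luciferase reagent was then added, and end-point luminescence was read after 10 min at room temperature.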
PINK1 modulator – PINK1 expression modulation; AID 624263; Potency, µM (top dose mostly 76.6 µM), for inactives: at the highest dose activation (PINK1 increase), actives largely listed as activators; hit rate 0.2% among 410,000; PINK1 immunofluorescence, high-content cytometry, 24 h; active means well fitted activation curve with a large enough effect; inconclusive means small, poorly fitted or top-dose-only effect; cell line not stated here; further: % of control where 0% means no effect; nearly all actives have a fitted effect of over 65% in size
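Readout is PINK1 immunofluorescence, quantified alongside mitochondrial, cell and nuclear markers by laser-scanning microplate cytometry. Cells from a stable line were exposed to compound titrations (5 concentrations) for 24 hours, with CCCP controls.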
Vif-APOBEC3G blk – blocks the Vif interaction with human APOBEC3G | Q9HC16 | HeLa A3G-eYFP + Vif (tagged APOBEC3G with the HIV-1 protein that degrades it), YFP fluorescence, overnight | Potency, µM (highest dose often 46.1 µM), for the others: at the highest dose activity, negative = active, actives largely listed as inhibitors | hit rate 0.076% among 410,000; further: on the % scale 0 is the no-effect control and ±100 the full control effect; nearly all actives have a fitted effect of over 60% in size
Target sequence (Q9HC16 whole entry, looked up): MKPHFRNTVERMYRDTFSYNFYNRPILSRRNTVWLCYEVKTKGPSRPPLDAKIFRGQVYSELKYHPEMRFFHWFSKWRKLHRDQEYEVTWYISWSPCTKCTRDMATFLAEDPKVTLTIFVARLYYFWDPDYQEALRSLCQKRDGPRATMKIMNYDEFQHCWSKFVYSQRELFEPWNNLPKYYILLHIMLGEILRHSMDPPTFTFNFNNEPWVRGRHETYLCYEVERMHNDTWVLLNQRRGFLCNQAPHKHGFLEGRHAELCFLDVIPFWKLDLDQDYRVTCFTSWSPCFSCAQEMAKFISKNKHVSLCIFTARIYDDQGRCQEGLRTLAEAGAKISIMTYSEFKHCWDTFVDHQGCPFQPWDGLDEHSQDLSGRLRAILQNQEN
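HeLa cells stably expressing Vif and C-terminally eYFP-tagged A3G, seeded overnight at 37 deg C, then exposed to compound by pintool overnight at 37 deg C. Rise in yellow fluorescence (Ex 488/Em 500-530, Acumen) marks blocked Vif-driven A3G degradation.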
Abeta yeast res – A-beta toxicity reversal in yeast; Potency, µM (doses to about 46.1 µM), hits mostly activators; yeast expressing A-beta42, growth rescue, OD600, 48 h; response scale: 0% DMSO, 100% iron-clioquinol control; hit rate 0.063% among 410,000; AID 1347071; further: nearly all actives have a fitted effect of over 55% in size
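Growth rescue measured by 600 nm absorbance after 48 h yeast culture at 30 C with compound. Values normalized between DMSO and an equimolar ferric chloride plus clioquinol control.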
Vif-APOBEC3F blk – Vif-A3F binding inhibition; Potency, µM (doses to about 46.1 µM), for inactives: at the highest dose activity, negative = active; HeLa A3F-eYFP + Vif (tagged APOBEC3F with the HIV-1 protein that degrades it), YFP fluorescence increase; hit rate 0.2% among 390,000; further: % of control where 0% means no effect; nearly all actives have a fitted effect of over 65% in size
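HeLa cells stably expressing Vif plus C-terminally eYFP-tagged A3F were seeded, incubated overnight at 37 deg C, dosed with compound, incubated overnight again at 37 deg C. Yellow fluorescence (Ex 488/Em 500-530) reported blocked Vif-mediated A3F-eYFP degradation.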
An asterisk follows results filed as active; [ ] = remark or other dose. This is a sample that favours compounds with a hit; in the whole collection about 0.69% have one here. Unless noted, the call rests on the fitted dose curve; in most records, active means well fitted curve in the direction sought with a large enough effect; inconclusive means small, poorly fitted or top-dose-only effect, or another doubt; inactive means no such curve, though single readings can be large; an effect the other way counts as inactive or inconclusive. Potency means the concentration at half of the fitted maximal effect.

Screening CC(=O)Nc1cc(-c2cccc(NS(C)(=O)=O)c2)cn2c(-c3cccc(C(F)(F)F)c3)cnc12 returned FUS yeast rescue inconclusive, Glioma ERSR ind 1%, PINK1 modulator 0%, Vif-APOBEC3G blk -14% and Abeta yeast res inactive.
Cc1ccc(C(=O)CCC(=O)OCC(=O)Nc2ccccc2SCC#N)cc1 was read as FUS yeast rescue inactive, Glioma ERSR ind -1%, PINK1 modulator 1%, Vif-APOBEC3G blk -13%, Abeta yeast res inactive and Vif-APOBEC3F blk 13µM*.
Screening O=C1c2c(O)cc(O)cc2O[C@H](c2ccc(O)c(O)c2)[C@H]1O returned FUS yeast rescue inactive, Glioma ERSR ind -1%, PINK1 modulator 0%, Vif-APOBEC3G blk 1%, Abeta yeast res inactive and Vif-APOBEC3F blk 4%.
For O=C1C(=Cc2cccn2-c2ccc(O)cc2)C(=O)c2ccccc21 the results were FUS yeast rescue inactive, Glioma ERSR ind 0%, PINK1 modulator inconclusive, Vif-APOBEC3G blk -7%, Abeta yeast res inactive and Vif-APOBEC3F blk inconclusive.
Screening O=C(Nc1cccc(Cl)c1Cl)c1snnc1-c1ccccc1 returned FUS yeast rescue inactive, Glioma ERSR ind 1%, PINK1 modulator 3%, Vif-APOBEC3G blk -1%, Abeta yeast res inactive and Vif-APOBEC3F blk 2%.
`CC(NC(=S)Nc1cccc(C(F)(F)F)c1)C(C)(C)C` (stereo not given) gave FUS yeast rescue inactive, Glioma ERSR ind -2%, PINK1 modulator inconclusive, Vif-APOBEC3G blk 1%, Abeta yeast res 13µM* and Vif-APOBEC3F blk 32µM*.
Screening COC(=O)c1ccc(-c2cccc3c2OC(CNC(=O)/C=C/c2ccc(OC)c(OC)c2)C3)nc1 (stereo not given) returned Glioma ERSR ind 0% and PINK1 modulator 1%.
For COc1cc(C2C(C(=O)c3cc4ccccc4o3)=C(O)C(=O)N2CCN2CCOCC2)ccc1OCCC(C)C (stereo not given) the results were FUS yeast rescue 28µM*, Glioma ERSR ind -2%, PINK1 modulator 5%, Vif-APOBEC3G blk -7%, Abeta yeast res inactive and Vif-APOBEC3F blk -9%.
`OC(C1=C/C(=C\c2ccncc2)c2ccccc21)c1ccncc1` (stereo not given) gave Glioma ERSR ind -2% and Vif-APOBEC3G blk -10%.
Screening CN(CC(=O)Nc1ccc(Cl)c(C(F)(F)F)c1)C(=O)c1ccc(N2CCOCC2)c([N+](=O)[O-])c1 returned FUS yeast rescue 32µM*, Glioma ERSR ind -1%, PINK1 modulator 10%, Vif-APOBEC3G blk -14%, Abeta yeast res inactive and Vif-APOBEC3F blk 2%.
Screening CC(=O)C1=C(C)NC(SCC(=O)c2ccc(Cl)cc2)=C(C#N)C1c1ccco1 (stereo not given) returned FUS yeast rescue inconclusive, Glioma ERSR ind 2%, PINK1 modulator 1%[38.3 µM], Vif-APOBEC3G blk inconclusive, Abeta yeast res inactive and Vif-APOBEC3F blk 25µM*.
`Cc1ccc2[nH]c(C)c(/C=C/c3cc[n+](C)cc3)c2c1` gave FUS yeast rescue inactive, Glioma ERSR ind -3%, PINK1 modulator 14µM*, Vif-APOBEC3G blk 1.3µM*, Abeta yeast res inactive and Vif-APOBEC3F blk -372%.
`Cc1cccc(CN2CCc3nnc(C(C)NC(=O)C4CCOCC4)n3CC2)c1` (stereo not given) gave Glioma ERSR ind -2% and PINK1 modulator 3%.
`O=C(Nc1ccc(Cl)cn1)c1cccc(S(=O)(=O)N2CCCCC2)c1` gave FUS yeast rescue inactive, Glioma ERSR ind 0%, PINK1 modulator 1%, Vif-APOBEC3G blk 1%, Abeta yeast res inactive and Vif-APOBEC3F blk 10%.
Screening O=C(c1cnn(-c2nccc(-c3ccccc3F)n2)c1C1CC1)N1CCCCC1c1cccnc1 (stereo not given) returned Glioma ERSR ind -3% and PINK1 modulator 0%.
`CC1(C)Cc2c(C#N)c(N3CCN(C(=O)c4ccccc4Cl)CC3)nc(-c3ccco3)c2CS1` gave FUS yeast rescue 11µM*, Glioma ERSR ind -1%, PINK1 modulator 1%, Vif-APOBEC3G blk -4%, Abeta yeast res inactive and Vif-APOBEC3F blk -10%.
Screening COc1ccc2nc3sc(C(=O)Nc4cc(Cl)c(OC)cc4OC)cc3cc2c1 returned FUS yeast rescue inactive, Glioma ERSR ind -2%, PINK1 modulator 0%, Vif-APOBEC3G blk inconclusive, Abeta yeast res inactive and Vif-APOBEC3F blk 7.1µM*.
CC1(C)CC2(CCCN(CC(O)(c3ccccc3)c3ccccc3)C2)CCO1 (stereo not given) was read as FUS yeast rescue inactive, Glioma ERSR ind -2%, PINK1 modulator inconclusive, Vif-APOBEC3G blk 7%, Abeta yeast res inactive and Vif-APOBEC3F blk -19%.
Screening CC(C)C[C@H]1CNC(=S)N1C[C@H]1CCCN1C[C@H](Cc1ccccc1)N1C[C@H](CC(C)C)N(CCc2ccccc2)C1=S returned FUS yeast rescue 25µM*, Glioma ERSR ind -1%, PINK1 modulator 3%, Vif-APOBEC3G blk 2% and Abeta yeast res inconclusive.
c1ccc(CCNc2nc(-c3ccccn3)nc3ccccc23)cc1 was read as FUS yeast rescue inactive, Glioma ERSR ind -5%, PINK1 modulator 40µM*, Vif-APOBEC3G blk 0%, Abeta yeast res inactive and Vif-APOBEC3F blk -27%.
COCCN(C)C(=O)c1cnn(-c2nccc(-c3cc(C)sc3C)n2)c1C was read as Glioma ERSR ind 3% and PINK1 modulator 0%.
`CCOc1ccc(Br)cc1CNCCSc1nnnn1-c1ccccc1` gave FUS yeast rescue inactive, Glioma ERSR ind 32µM*, PINK1 modulator -1%, Vif-APOBEC3G blk -6%, Abeta yeast res inactive and Vif-APOBEC3F blk -3%.
`CSCCC(NS(=O)(=O)c1ccc(Cl)cc1)C(=O)OCc1c(Cl)cccc1Cl` (stereo not given) gave Glioma ERSR ind -1%, PINK1 modulator 40µM*, Vif-APOBEC3G blk -9%, Abeta yeast res inactive and Vif-APOBEC3F blk 3%.
For Cn1c(SCC2CCCO2)nnc1C1CCN(Cc2ccccc2O)CC1 (stereo not given) the results were Glioma ERSR ind -2% and PINK1 modulator -1%.
`COc1cc2nc(/C=C/c3ccc(N(C)C)cc3)sc2cc1SC` gave FUS yeast rescue inactive, Glioma ERSR ind 2%, PINK1 modulator 6%, Vif-APOBEC3G blk inconclusive, Abeta yeast res inactive and Vif-APOBEC3F blk 8.9µM*.
`CSCCC(=O)Nc1nc(-c2ccccn2)cs1` gave FUS yeast rescue inactive, Glioma ERSR ind 0%, PINK1 modulator 2%, Vif-APOBEC3G blk 2%, Abeta yeast res inactive and Vif-APOBEC3F blk -31%.
For CN(CC(=O)Nc1ccccc1Cl)C1CCCCC1 the results were FUS yeast rescue inactive, Glioma ERSR ind 0%, PINK1 modulator 6%, Vif-APOBEC3G blk 3%, Abeta yeast res inactive and Vif-APOBEC3F blk 3%.

Screening data: PubChem BioAssay, National Center for Advancing Translational Sciences (NCATS)
